From PubChem
eLon inh – E. coli protease La inhibition; purified E. coli Lon protease, fluorescence polarization; P0A9M0; 0.42% of 360,000 active; inhibition, % at 7.94 µM; in the data active means inhibition above about 13%, passing the limit was not always enough;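 further: 0% = enzyme with probe and DMSO and 100% = no enzyme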
GLD-1 TGE inh – GLD-1-TGE RNA interaction inhibition (C. elegans) | 0.44% of 320,000 active | AID 2280 | purified GLD-1 + fluorescein TGE RNA, fluorescence polarization | inhibition, % at 5.96 µM | Q17339;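 active means percent inhibition above a per-plate cutoff, the plate mean of test compounds plus 3 SD, cut at about 30% in these data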;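 further: 0% = DMSO wells with GLD-1 and probe and 100% = wells lacking GLD-1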
MCL1-BIM inh – inhibitors of human MCL1 binding to BIM-BH3 peptide. 0.68% of 320,000 active. Q07820. inhibition, % at 10.9 µM. GST-MCL1 / FITC-Bim-BH3 fluorescence polarization;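 active means inhibition above the mean inhibition of all tested compounds plus 3 SD, set per campaign, cut at about 40% in these data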;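 further: 0% = DMSO wells and 100% = unlabeled Bim-BH3 peptide control; higher means more loss of mP so more displacement of Bim peptide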
C-LANA FP – KSHV C-LANA DNA binding inhibition; MBP-C-LANA/FAM-LBS DNA binding, fluorescence polarization; inhibition, % at 9 µM; 0.078% of 340,000 active; AID 504423;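 active means highest replicate inhibition at or above 60% at 9 µM, even if other replicates fall short; inactive means all replicates below 60% inhibition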;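 further: 0% = neutral control wells and 100% = 4 µM acridine orange control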
Bcl-xL primary – inhibitors of human Bcl-xL; Q07817; GST-Bcl-xL / FITC-Bim BH3 peptide fluorescence polarization; inhibition, % at 10.9 µM; 0.7% of 320,000 active;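 active means inhibition above the mean of all tested compounds plus 3 SD, cutoff set per campaign, cut at about 30% in these data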;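 further: 0% = DMSO wells and 100% = unlabeled Bim-BH3 peptide competitor; inhibitors lower millipolarization by displacing the labeled peptide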
Keap1 Nrf2 FP – disrupts human Keap1 binding to Nrf2 peptide | inhibition, % at 9.4 µM | 0.15% of 340,000 active | Q14145 | Keap1 Kelch-Nrf2 peptide fluorescence polarization, 1536-well; in the data active means inhibition above about 12%;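 further: human Keap1 Kelch domain with fluorescein labeled Nrf2 9mer peptide probe; 0% = neutral control wells and 100% = peptide positive control; higher means more block of Keap1 binding to Nrf2 peptide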
Target sequence (Q14145 whole entry, looked up, the tested form may be a part): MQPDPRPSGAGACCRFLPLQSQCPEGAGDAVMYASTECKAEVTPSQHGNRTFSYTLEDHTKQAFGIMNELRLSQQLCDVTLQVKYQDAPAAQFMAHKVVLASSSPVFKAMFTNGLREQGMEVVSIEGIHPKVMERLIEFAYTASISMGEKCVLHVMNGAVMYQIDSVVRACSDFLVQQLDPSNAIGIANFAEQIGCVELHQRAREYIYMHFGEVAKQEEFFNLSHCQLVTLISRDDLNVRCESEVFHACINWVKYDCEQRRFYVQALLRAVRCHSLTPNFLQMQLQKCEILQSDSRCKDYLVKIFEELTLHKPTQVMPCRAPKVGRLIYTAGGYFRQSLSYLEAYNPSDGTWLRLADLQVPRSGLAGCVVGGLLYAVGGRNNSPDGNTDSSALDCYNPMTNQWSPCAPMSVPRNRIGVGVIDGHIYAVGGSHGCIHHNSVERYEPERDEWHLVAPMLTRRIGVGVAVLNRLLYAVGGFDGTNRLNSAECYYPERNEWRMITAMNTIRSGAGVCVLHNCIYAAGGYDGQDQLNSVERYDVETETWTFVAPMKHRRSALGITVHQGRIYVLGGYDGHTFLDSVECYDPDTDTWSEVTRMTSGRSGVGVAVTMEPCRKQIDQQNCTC
E coli Lon conf – E. coli Lon inhibition confirmation; shares compounds with eLon inh; purified E. coli Lon, fluorescence polarization; inhibition, % at 7.94 µM; 31% of 1,400 active; AID 602230; in the data active means inhibition above about 16%;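 further: 0% = enzyme with probe and DMSO and 100% = no enzyme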
Numbers without * were called inactive; i = inactive; nt = not tested or not shown; + = active, no number. An excerpt weighted towards active compounds, which were near 1.3% of everything screened.

SMILES	eLon inh	GLD-1 TGE inh	MCL1-BIM inh	C-LANA FP	Bcl-xL primary	Keap1 Nrf2 FP	E coli Lon conf
O=C(c1cccnc1)N1CCN(c2ccccc2Cl)CC1	nt	1.7	0.0	nt	4.2	nt	nt
CCn1c(CC(=O)Nc2ccccc2F)nnc1SCC(=O)NC1CCCC1	16.9*	0.5	-0.9	1.2	-5.6	4.9	4.6
Cc1ccc(-n2nc3c(=O)n(CC(=O)NCCc4ccco4)nc(C)c3c2C)cc1	35.7*	3.7	1.8	-0.1	5.6	-7.8	-2.5
COc1cccc(CNC(=O)CCS(=O)(=O)c2ccc3c(c2)NC(=O)CO3)c1	1.2	4.5	-6.4	-1.2	-4.0	-3.9	nt
CCC(C)(C)NC(=O)C(c1cccc(OC)c1OC)N(CCC(C)C)C(=O)CCC(=O)Nc1cc(C)on1 (stereo unspecified)	1.1	-3.4	-2.3	0.8	-0.4	-0.9	nt
COc1cc(C(=O)OCC(=O)Nc2ccccc2C(=O)NC2CC2)c([N+](=O)[O-])cc1OC	34.7*	-8.0	-0.8	-1.8	-1.3	-2.5	-37.3
CCCN1CCN(CCCNC(=O)CCCn2nc(C)c3sc4ccccc4c3c2=O)CC1	-3.7	-0.2	-0.2	-3.4	6.8	-0.2	nt
C[C@@]12CCC3[C@@](CCC4[C@@]3(C)CCC[C@@]4(C)C(=O)N3CCCCC3)(CC1=O)C2 (stereo partly specified)	27.6*	8.3	-0.2	1.9	2.0	1.0	6.6
Cc1ccccc1OCCC(=O)OCC(=O)NC(=O)c1ccccc1	9.6	0.6	-7.3	0.6	-2.6	2.2	nt
O=C(OCc1ccccc1)c1cccc(-c2nnc(-c3ccccc3)o2)c1	2.9	-3.6	4.4	1.5	2.6	2.5	nt
O=c1[nH]c2c(s1)C(c1ccc(O)cc1)C1C3CCC(C3)C1S2 (stereo unspecified)	2.5	5.0	7.7	-1.0	4.0	-4.4	nt
Oc1ccc(N2Cc3ccccc3C2)cc1	37.3*	6.5	-1.6	1.9	9.8	-2.2	-11.2
O=C1C=CC(=Nc2ccc3c(c2)Cc2cc(F)ccc2-3)O1	-9.2	nt	nt	0.7	nt	-4.4	nt
COc1ccc(CCNC(=O)CCNC(=O)c2ccco2)cc1OC	22.5*	-9.1	-2.5	-0.3	-3.1	-1.2	-4.2
COc1cc(NC(C)CCCNC(C)C)c2ncccc2c1OC (stereo unspecified)	30.0*	nt	nt	6.2	nt	-3.1	14.1
COC(=O)C(C)Sc1nnc(Cc2cc(=O)[nH]c(=O)[nH]2)n1-c1ccc(Cl)cc1 (stereo unspecified)	37.2*	27.3	20.6	18.4	20.5	0.0	8.1
COc1ccc(CNC(NC(=O)c2ccccc2)(C(F)(F)F)C(F)(F)F)cc1	29.6*	1.7	0.5	-1.3	-1.2	-3.8	3.0
CCCCNc1ccc2c3c(cccc13)C(=O)N(CCCC)C2=O	134.7*	nt	nt	27.1	nt	10.1	i
CC1(C)NC(=O)N(CC(=O)OCC(=O)Nc2cccc(S(N)(=O)=O)c2)C1=O	-1.5	2.2	-5.4	0.0	1.6	-2.6	nt
CN(C)c1ccccc1-c1cc(NC=O)c2ncc(-c3cccc(C(F)(F)F)c3)n2c1	+	nt	nt	nt	nt	nt	+
Cc1ccc(NC(=O)CSCC(=O)NC2=NCCS2)cc1	-9.8	10.1	-7.3	-1.2	-5.0	-2.8	nt
CCOC(=O)c1ccc(NC(=S)N2CCN(C(=O)C3CCCO3)CC2)cc1 (stereo unspecified)	-8.5	-4.9	9.7	-1.0	1.5	-1.1	nt
O=C(CCNC(=O)c1ccccc1Cl)Nc1nccs1	1.1	-7.5	-1.2	0.0	2.0	-3.1	nt
Nc1scc2c(C(=O)N/N=C/c3ccc(Cl)cc3)nn(-c3ccccc3)c(=O)c12	14.7*	11.5	40.5*	-1.0	42.6*	-2.0	16.6*
CCn1nc(C)cc1C(=O)Sc1cccc(Br)c1	9.7	1.8	3.6	0.6	-4.3	-19.9	nt
SMILES	eLon inh	GLD-1 TGE inh	MCL1-BIM inh	C-LANA FP	Bcl-xL primary	Keap1 Nrf2 FP	E coli Lon conf
COc1ccc(C(=O)COC(=O)c2ccccc2C(=O)N(C)c2ccccc2)c(OC)c1	40.1*	-6.3	2.0	-0.9	-0.9	-9.6	8.4
CCOc1ccc(S(=O)(=O)N2CCC(C(=O)NCCc3ccc(OC)c(OC)c3)CC2)cc1	-4.2	-0.3	6.1	1.1	4.0	-0.8	nt
O=C(c1nc2ccc(Cl)cn2c1CNCCn1ccnc1)N1CCCCCCC1	0.2	0.5	8.7	1.3	6.8	-3.8	nt
Cn1c2nc(=O)n(-c3ccccc3)c(=O)c-2nc2c1CCCC2	122.7*	nt	nt	nt	nt	nt	76.5*
O=S(=O)(CCNCc1cccs1)c1ccc(Cl)cc1	6.3	-7.8	-5.2	-2.5	-1.2	-1.8	nt
COc1ccc(S(=O)(=O)Cc2ccc(C(=O)NC3CCCCC3)o2)cc1	26.8*	0.3	1.5	1.4	3.2	-3.4	-8.3
O=C(O)c1ccccc1Nc1cc(Cl)c2nonc2c1[N+](=O)[O-]	0.8	3.5	14.9	0.8	15.6	-0.5	nt
C=CCOn1c(=O)c(-c2cc3ccccc3o2)[n+]([O-])c2ccccc21	17.2*	6.7	39.0	8.5	45.5*	-5.5	-212.9
CCOC(=O)c1c(NC(=O)COC(=O)c2ccc(Cl)nc2)sc(C(=O)N(C)C)c1C	-17.8	-3.6	-5.1	-1.0	2.5	-3.9	nt
COc1ccccc1N1CC(C(=O)Nc2nnc(SC)s2)CC1=O (stereo unspecified)	-2.8	-3.0	1.2	-1.1	7.6	2.4	nt
O=C1NC(Cc2ccccc2)c2nc3ccc(Cl)cc3c(=O)n2-c2ccc(Cl)cc21 (stereo unspecified)	nt	0.0	7.6	nt	4.7	nt	nt
Cc1cc2cc(CNC(=S)Nc3ccc(OC(F)(F)F)cc3)ccc2n1C	19.1*	7.9	12.4	0.3	8.2	3.0	19.1*
O=C1C=C(N2CCOCC2)c2cccc3cccc1c23	183.0*	nt	nt	nt	nt	nt	5.8
COc1ccc(-c2oc3cc(O)c(OC)c(O)c3c(=O)c2OC)cc1	-3.6	1.0	0.9	0.0	0.8	-2.2	nt
CC(=O)N1CCN(S(=O)(=O)c2ccc(S(=O)(=O)N3CCCC(C)C3)cc2)CC1 (stereo unspecified)	22.3*	0.1	-3.2	-1.8	1.5	-4.9	-14.0
O=C(NC1CCCCC1)c1cc(S(=O)(=O)N2CCCCC2)ccc1N1CCOCC1	20.5*	5.2	-1.1	-0.3	-0.7	-2.5	-2.3
CCOC(=O)C(C)Sc1nnc(Cc2cc(=O)[nH]c(=O)[nH]2)n1-c1ccc(OCC)cc1 (stereo unspecified)	-3.2	5.0	-6.5	2.7	0.0	1.4	nt
CC1(C(=O)NCc2ccc(Cl)cc2)CCN1C(=O)c1cccc(F)c1 (stereo unspecified)	-0.4	nt	nt	nt	nt	nt	nt
CCN(CC)S(=O)(=O)c1ccc(N2CCCC2)c(NC(=O)CN2C(=O)NC3(CCCC3)C2=O)c1	21.8*	9.0	-4.2	-0.1	3.1	0.2	-4.1
Cc1ccc(C(C)C)c(OCC(=O)NN=C2CCCC(=O)C2)c1	42.9*	5.1	nt	2.4	nt	1.9	-29.0
CCN1CCN(C(=O)Cn2nc(C)c3sc4ccccc4c3c2=O)CC1	21.0*	-5.4	-0.2	-0.3	2.7	-3.1	0.9
COc1ccc(C(=O)Nc2ccc(NS(=O)(=O)c3ccccc3)cc2)cc1OC	6.1	4.3	-0.2	2.0	5.8	-1.2	nt
Cc1cc2cc(CNC(=O)Cc3ccc([N+](=O)[O-])cc3)ccc2[nH]1	-2.4	4.7	10.9	1.4	6.0	-2.5	nt
